Test results reported in PubChem BioAssay.
Calls of active or inactive are those of the source. No rule for the calls is given here.

target: Pantothenate synthetase (Mycobacterium tuberculosis (strain ATCC 25618 / H37Rv)) (UniProt P9WIL5); experiment: Coupled enzyme confirmation of inhibitors against recombinant Mtb PanC (AID 375); details: coupled enzyme assay; at 10 µM, hits give high values;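 also: 0% = full reaction with vehicle and 100% = no enzyme background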
Sequence (P9WIL5 whole entry, looked up): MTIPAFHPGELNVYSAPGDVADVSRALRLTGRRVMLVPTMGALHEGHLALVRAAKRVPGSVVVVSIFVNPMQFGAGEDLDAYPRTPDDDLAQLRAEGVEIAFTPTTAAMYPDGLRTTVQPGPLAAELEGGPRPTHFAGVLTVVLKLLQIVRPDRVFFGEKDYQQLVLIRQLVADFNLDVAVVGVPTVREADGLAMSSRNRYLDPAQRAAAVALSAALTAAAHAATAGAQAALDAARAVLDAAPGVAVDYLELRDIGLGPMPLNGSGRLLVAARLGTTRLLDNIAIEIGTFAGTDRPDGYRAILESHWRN

Row | Structure (SMILES) | inhibition
1 | Cc1c(C(=O)O)oc2ccc(S(=O)(=O)NCCC3=CCCCC3)cc12 | 2% (inactive)
2 | Cc1cc(C)cc(C(=O)N2CCC(C(N)=O)CC2)c1 | 0% (inactive)
3 | CCN(C(=O)c1cc(Cl)ccc1OC)C1CCCCC1 | 0% (inactive)
4 | Cc1ccc(C)c(N2C(=O)CN=C2Nc2ccccc2Cl)c1 | 4% (inactive)
5 | CCC(=NC(C)c1ccccc1)c1c(O)n(C)c(=O)n(C)c1=O (stereo not given) | 0% (inactive)
6 | Cn1c(=O)c2c(nc(SCc3nn[nH]n3)n2Cc2ccccc2F)n(C)c1=O | 0% (inactive)
7 | CSc1ccc(-c2cc(=O)c3ccccc3o2)cc1 | 5% (inactive)
8 | Cc1ccc(C(=O)/C=C/Nc2cccc(O)c2)cc1 | 8% (inactive)
9 | CN(c1cccc(NS(=O)(=O)c2cccs2)c1)S(C)(=O)=O | 0% (inactive)
10 | O=C1CNCc2[nH]c3ccccc3c2N1c1ccccc1 | 0% (inactive)
11 | COc1ccc(CCNC(=O)c2nc3ncccn3n2)cc1OC | 0% (inactive)
12 | CCCCSCCCNC(=O)CS(=O)Cc1nc(-c2cccc(C)c2)oc1C (stereo not given) | 6% (inactive)
13 | N#CC1=C(SCc2ccccc2)NC(=O)C(C#N)C12CCCC2 (stereo not given) | 2% (inactive)
14 | O=C(Nc1cccc(F)c1)c1cccc(S(=O)(=O)N2CCOCC2)c1 | 0% (inactive)
15 | O=C(Cn1cnc2c(nnn2-c2ccc(F)cc2)c1=O)N1CCCc2ccccc21 | 0% (inactive)
16 | CCOC(=O)C1CCN(C(=O)C2(NC(=O)Nc3ccccc3Cl)CCCCC2)CC1 | 0% (inactive)
17 | c1ccc(OCc2nc(-c3ccccc3)no2)cc1 | 0% (inactive)
18 | O=C(CN1C(=O)NC2(CCCCCC2)C1=O)N1CCC(Cc2ccccc2)CC1 | 2% (inactive)
19 | CCN1C(=O)CC(C(=O)Nc2ccc(F)cc2)SC1=Nc1ccc2c(c1)OCO2 (stereo not given) | 6% (inactive)
20 | Cc1oc(-c2ccccc2)cc1C(N)=O | 0% (inactive)

Row | Structure (SMILES) | inhibition
21 | CC(=O)NCCCCCCNC(C)=O | 0% (inactive)
22 | COC(=O)CCC(NC(=O)c1cc(-c2ccc3c(c2)OCCO3)oc1C)C(=O)OC (stereo not given) | 0% (inactive)
23 | CCOC(=O)NC(=O)CSc1nnc(C)s1 | 4% (inactive)
24 | Nc1nc(-n2cnnc2)nn1-c1ccccc1 | 0% (inactive)
25 | Cn1c(=N)c(S(=O)(=O)c2ccccc2)cc2c(=O)n3ccccc3nc21 | 2% (inactive)
26 | C/C(Nc1cccc(F)c1)=C(/C#N)C(N)=O | 3% (inactive)
27 | O=C(CS(=O)CC(=O)Nc1cccc2c1CCCC2)Nc1ccc(F)cc1 (stereo not given) | 0% (inactive)
28 | CS(=O)(=O)c1ccc2nc(NC(=O)CCC(=O)c3cccs3)sc2c1 | 1% (inactive)
29 | COC(=O)CCSCc1cn2cc(Cl)ccc2n1 | 0% (inactive)
30 | O=C(Nc1ccccc1)c1cccnc1N1CCOCC1 | 0% (inactive)
31 | CC(C)C(NC(=O)c1ccco1)C(=O)NCC(c1ccco1)N1CCCCC1 (stereo not given) | 3% (inactive)
32 | CC(C)CC(=O)CN1C(=O)C2(OCCO2)c2ccccc21 | 0% (inactive)
33 | O=C(CSc1nnc(-c2ccccc2)o1)NC1CCCCC1 | 0% (inactive)
34 | COc1cccc(C(=O)Nc2c(C(N)=O)oc3ccccc23)c1 | 0% (inactive)
35 | CC(Sc1nnnn1C)C(=O)Nc1ccc(Oc2ccccc2)cc1 (stereo not given) | 0% (inactive)
36 | Cn1c(=O)c2c(nc(SCC(=O)NCc3ccc4c(c3)OCO4)n2Cc2ccccc2)n(C)c1=O | 0% (inactive)
37 | Cc1ccc2c(c1)-c1c(cnn1CC(=O)Nc1ccccc1N1CCN(C)CC1)CO2 | 0% (inactive)
38 | O=C(Nc1ccc2c(c1)OCCO2)C1CCCN1S(=O)(=O)c1cccc2cccnc12 (stereo not given) | 0% (inactive)
39 | COc1cc(C2c3c(n[nH]c3C)C(=O)N2c2ccc(Br)cc2)ccc1O (stereo not given) | 4% (inactive)
40 | CNC(=O)CN(c1cc(C)ccc1OC)S(=O)(=O)c1ccc(C)cc1 | 3% (inactive)
